Assay results published in the supplement of paper PMC8047044.
Counter-ions that a name gives are not always drawn.

system: Neuro-2a; test: neurite formation score, plate-normalized to DMSO control mean 5.04 (score (0-8 scale)); higher = more or longer neurites; settings: 1 µM
Method: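 Neuro-2a mouse neuroblastoma cells in PLL-coated 96-well plates were pre-treated for 1 h in DMEM(+) with each kinase inhibitor at 1 µM, then switched to serum-free DMEM(-) with inhibitor to induce neurite outgrowth and fixed about 2-3 h later. Three blinded observers scored neurite formation from 0 (no neurites) to 8 (long neurites on almost all cells).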

Structure (SMILES)	neurite formation score
O=C(NC1CCNCC1)c1n[nH]cc1NC(=O)c1c(Cl)cccc1Cl	5.57
COc1cc2nccc(Oc3ccc(NC(=O)Nc4ccc(F)cc4F)c(F)c3)c2cc1OC	5.24
CCC[C@H](NC(=O)/C(C#N)=C/c1cccc(Br)n1)c1ccccc1	1.24
COc1cc2ncc(-c3ccccc3)nc2cc1OC [Tyrphostin AG 1296]	5.24
CN1CCN(c2nc(C3=C(c4c[nH]c5ccccc45)C(=O)NC3=O)c3ccccc3n2)CC1 [Sotrastaurin (AEB071)]	5.96
CCc1cncnc1N1CCN(Cc2nc3ccc(C(F)(F)F)cc3[nH]2)CC1	4.54
Cc1ccc(NC(=O)c2cccc(N(C)C)c2)cc1NC(=O)c1ccc(O)cc1	5.63
O=S(=O)(NCCNC/C=C/c1ccc(Br)cc1)c1cccc2cnccc12	4.54
Nc1nccc(Oc2ccc(NC(=O)c3c[nH]cc(-c4ccc(F)cc4)c3=O)cc2F)c1Cl	3.96
c1cc(-c2cnn3cc(-c4ccc(OCCN5CCCCC5)cc4)cnc23)ccn1 [Dorsomorphin 2HCl]	4.96
COC(=O)Nc1nc2cc(C(=O)c3cccs3)ccc2[nH]1 [Nocodazole]	1.29
O=C(Nc1ccc2[nH]nc(-c3ccncc3)c2c1)[C@@H]1CCN(CC(=O)N2CCN(c3ccc(-c4ncccn4)cc3)CC2)C1	3.8
COc1ccc(S(=O)(=O)N(CCO)c2ccccc2CN(C)C/C=C/c2ccc(Cl)cc2)cc1 [KN-93 Phosphate]	4.21
C=CC(=O)Nc1cccc(Nc2nc(Nc3ccc(OCCOC)cc3)ncc2F)c1	4.91
COc1cc2/c(=N/c3ccc(Br)cc3F)nc[nH]c2cc1OCC1CCN(C)CC1 [Vandetanib (ZD6474)]	4.8
NC(=O)c1cccc(-c2cc(Nc3ccc(OC(F)(F)F)cc3)ncn2)c1	5.14
Cc1ccc(NC(=O)c2ccc(CN3CCN(C)CC3)cc2)cc1Nc1nccc(-c2cccnc2)n1 [Imatinib (STI571)]	4.54
O=C(O)CCC(=O)Nc1ccc(Br)cn1 [Bikinin]	4.54
COc1cc(N2CCC(N3CCN(C)CC3)CC2)ccc1Nc1ncnc(Nc2ccccc2S(=O)(=O)C(C)C)n1	5.24
COc1cc(OC)c(/C=C/S(=O)(=O)Cc2ccc(OC)c(NCC(=O)O)c2)c(OC)c1	0.908

Structure (SMILES)	neurite formation score
CCCS(=O)(=O)Nc1ccc(F)c(C(=O)c2c[nH]c3ncc(Cl)cc23)c1F	2.91
O=C(Nc1cccc(Cl)c1)Nc1ncc(CCNc2ncnc3ccsc23)s1 [SNS-314 Mesylate]	4.69
Cc1cc(Nc2cc(N3CCN(C)CC3)nc(/C=C/c3ccccc3)n2)n[nH]1	3.02
CS(=O)(=O)c1cccc(CNc2nc(Nc3ccc4c(c3)CCC(=O)N4)ncc2C(F)(F)F)c1	3.47
Cc1cn(-c2cc(NC(=O)c3ccc(C)c(Nc4nccc(-c5cccnc5)n4)c3)cc(C(F)(F)F)c2)cn1 [Nilotinib(AMN-107)]	4.57
CNC(=O)c1cc(Oc2ccc(NC(=O)Nc3cc(C(C)(C)C)nn3-c3ccc4ncccc4c3)c(F)c2)ccn1 [DCC-2036 (Rebastinib)]	1.29
NC(=O)c1ccc(N(C(N)=O)c2c(F)cccc2F)nc1-c1ccc(F)cc1F	4.63
C=CC(=O)Nc1ccc2ncnc(Nc3ccc(OCc4cccc(F)c4)c(Cl)c3)c2c1	4.24
O=C(c1cccc(Cl)c1F)N1CCN(Cc2cccc(Nc3nccs3)n2)CC1	4.14
Cc1cc(CN2CCN(c3c(Br)cnc4nc(-c5ccc(N6CCN(C)CC6)cc5)[nH]c34)CC2)no1	4.47
O=c1cc(N2CCOCC2)oc2c(-c3cccc4c3sc3ccccc34)cccc12	2.9
Cc1ccc2c(Nc3ccc(Cl)cc3)nccc2c1Nc1ncccc1-c1ncnc2nc[nH]c12 [B-Raf inhibitor 1]	2.47
Cn1cc(-c2ccc3c(c2)CCN3C(=O)Cc2cccc(C(F)(F)F)c2)c2c(N)ncnc21	4.36
COc1cc(Nc2nc3ccccc3nc2NS(=O)(=O)c2ccc(NC(=O)c3ccc(C)c(OC)c3)cc2)cc(OC)c1	4.57
O=C(NCCCNc1nc(Nc2cccc(NC(=O)N3CCCC3)c2)ncc1I)c1cccs1	5.24
Cc1csc(-c2nnc(Nc3ccc(Oc4ncccc4-c4ccnc(N)n4)cc3)c3ccccc23)c1	3.36
O=S(=O)(c1cccc2cnccc12)N1CCCNCC1 [Fasudil (HA-1077) HCl]	4.24
Cc1ccc(-c2nn(C(C)(C)C)c3ncnc(N)c23)cc1	2.9
CCOc1cc2ncc(C#N)c(Nc3ccc(OCc4ccccn4)c(Cl)c3)c2cc1NC(=O)/C=C/CN(C)C [Neratinib (HKI-272)]	3.47
CNC(=O)c1ccccc1Nc1nc(Nc2ccc(N3CCOCC3)cc2OC)ncc1Cl	4.29
